In PubChem BioAssay (NCI) one finds growth data, which are given here for eleven compounds.

This is part of a sample that, as a whole, favours compounds with a hit. Of some 83,000 tested, about 20% had one in any assay.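 For each line, cells grew in 96-well plates with the test compound present at a single concentration for 48 hours.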 Unmarked numbers belong to inactive results. The source made the active and inactive calls. The calls were made as follows: active = growth percent below 10; inactive = the rest.

Common to all, as to experiment: NCI-60 one-dose screen, 48 h (100 = growth as untreated, 0 = no growth, -100 = all killed)
One test concerns NCI-H226 lung. To be noted: 10 µM unless noted.
A further test has as its system NCI-H322M lung. The following applies: 10 µM unless noted.
A further test deals with COLO 205 colon. To be noted: 10 µM.
The subject of the next test is MALME-3M melanoma. To be noted: 10 µM unless noted.
Another test relates to HT29 colon. The following applies: 10 µM unless noted.
In a further test the test system is PC-3 prostate. To be noted: 10 µM unless noted.
The test system of the next test is SK-MEL-5 melanoma. The following applies: 10 µM unless noted.
The subject of the next test is EKVX NSCLC. To be noted: 10 µM unless noted.
In the next test the test system is CAKI-1 renal. To be noted: 10 µM unless noted.
The next test concerns CCRF-CEM leukemia. To be noted: 10 µM unless noted.
The subject of the next test is RPMI-8226 leukemia. To be noted: 10 µM unless noted.
Another test relates to OVCAR-5 ovarian. The following applies: 10 µM unless noted.
The next test has as its system IGROV1 ovarian. To be noted: 10 µM.
The next test deals with OVCAR-3 ovarian. The following applies: 10 µM unless noted.
The test system of a further test is HS 578T breast. To be noted: 10 µM unless noted.
The next test has as its system MCF7 breast. The following applies: 10 µM unless noted.
In the next test the test system is NCI-H522 lung. The following applies: 10 µM unless noted.
The next test relates to SNB-75 CNS. The following applies: 10 µM unless noted.
The next test concerns HOP-92 NSCLC. To be noted: 10 µM unless noted.

`Cc1cccc(N(C)c2cccc3c2C(=O)[Se]C3)c1C`: the growth in the test on NCI-H226 lung is 36.6%; in the test with NCI-H322M lung, 72.8%; in the test on COLO 205 colon, 27.1%; in the test on MALME-3M melanoma, 63.7%; in the test with HT29 colon it was 9.4% (active); in the test on PC-3 prostate, 66.7%. The growth was 66% with SK-MEL-5 melanoma; 19.9% with EKVX NSCLC; 70.1% in the test on CAKI-1 renal; 56.1% in the test on CCRF-CEM leukemia; 81.9% in the test on RPMI-8226 leukemia; 25.5% in the test on OVCAR-5 ovarian. The growth is 28.2% in the test with IGROV1 ovarian, 66.3% with OVCAR-3 ovarian, 58.8% with HS 578T breast and 49.6% with MCF7 breast.

For the compound `COc1ccc(OC)c(/C=C(/C)[N+](=O)[O-])c1`, the growth in the test with NCI-H226 lung was 94.3%; with NCI-H322M lung it was 98%; in the test with COLO 205 colon, -38.9% (active); with HT29 colon, -29% (active); in the test on PC-3 prostate it was 52.6%; in the test with SK-MEL-5 melanoma it was 64.6%. Besides, the growth was 83.9% in the test with EKVX NSCLC; 6.25% (active) in the test on CAKI-1 renal; -2.22% (active) in the test with CCRF-CEM leukemia; -21.9% (active) with RPMI-8226 leukemia; 108% in the test with OVCAR-5 ovarian; -24.8% (active) in the test with IGROV1 ovarian. For the same compound, the growth with OVCAR-3 ovarian is -11.3% (active); with HS 578T breast, 70.6%; in the test with MCF7 breast, 6.58% (active).

Take `COc1ccc(/C=C(/C(=O)N2CCCC2)c2cc(OC)c(OC)c(OC)c2)cc1N`: the growth was 75.9% in the test with NCI-H226 lung; 48.1% with NCI-H322M lung; 3.14% (active) with NCI-H522 lung; 5.31% (active) in the test with COLO 205 colon; 9.12% (active) in the test on HT29 colon; -12.2% (active) in the test with SNB-75 CNS. Moreover, the growth is 14.5% in the test on PC-3 prostate; 52.8% with EKVX NSCLC; 19% in the test with CCRF-CEM leukemia; 31.6% with RPMI-8226 leukemia; 54.5% with OVCAR-5 ovarian; 51.4% in the test on IGROV1 ovarian. In addition, the growth in the test on OVCAR-3 ovarian was 0.49% (active); in the test with HS 578T breast, 15.2%; in the test on MCF7 breast, 14.2%.

As to `O=S(=O)(O)c1ccc(-c2ccc([As](=O)(O)O)cc2)cc1`, the growth in the test with NCI-H226 lung was 110%; with NCI-H322M lung it was 104%; in the test on HOP-92 NSCLC it was -91% (active); in the test on COLO 205 colon, 114%; with MALME-3M melanoma, 101%; in the test with SNB-75 CNS, 87.1%. The growth with SK-MEL-5 melanoma was 110%; with EKVX NSCLC, 101%; in the test on CCRF-CEM leukemia, 99.7%; with OVCAR-5 ovarian it was 106%; in the test with OVCAR-3 ovarian, 107%; in the test with MCF7 breast, 103%.

Regarding `C=CC(=O)NC(O)C(Cl)(Cl)Cl` (stereo not drawn), the growth in the test with NCI-H226 lung was 112%; in the test on NCI-H322M lung it was 85%; in the test with MALME-3M melanoma, 85.5%; with HT29 colon, 106%; in the test with PC-3 prostate, 102%; with SK-MEL-5 melanoma, 119%. Besides, the growth with CAKI-1 renal is 93.5%; with RPMI-8226 leukemia it was 102%; in the test with OVCAR-5 ovarian, 107%; with IGROV1 ovarian, 98.1%; in the test with OVCAR-3 ovarian, 105%; with HS 578T breast, 120%. Moreover, in the test with MCF7 breast, the growth is 105%.

Turning to `Nc1nc(N)c(-c2ccc(Cl)c(Cl)c2)c(/C=C/c2ccc(S(=O)(=O)F)cc2)n1`, the growth was 114% with NCI-H226 lung; 89.8% in the test with NCI-H322M lung; 98.1% in the test on COLO 205 colon; 86.9% in the test with MALME-3M melanoma; 59.4% in the test on HT29 colon; 78.4% in the test on SNB-75 CNS. For the same compound, the growth with PC-3 prostate was 65%; with SK-MEL-5 melanoma, 84.6%; with CAKI-1 renal, 84.4%; with CCRF-CEM leukemia, 58.7%; in the test with RPMI-8226 leukemia it was 93.1%; in the test with OVCAR-5 ovarian, 80.8%. The growth with IGROV1 ovarian was 89.3%; in the test on OVCAR-3 ovarian, 95.4%; with MCF7 breast, 73.5%.

For the compound `CCOc1cc(/C=N\Nc2nnc(C)n2N)c(C)cc1N(CCCl)CCCl`, the growth with NCI-H226 lung is 26.6%; with NCI-H322M lung, 11.3%; in the test on HT29 colon it was 23.9%; in the test with SNB-75 CNS it was 24.1%; in the test on PC-3 prostate, 7.23% (active); in the test with SK-MEL-5 melanoma, -47.3% (active). The growth in the test on CCRF-CEM leukemia is 4.43% (active); in the test on RPMI-8226 leukemia it was -37.9% (active); in the test on OVCAR-5 ovarian, 52.6%; in the test with IGROV1 ovarian, 12.3%; in the test on HS 578T breast, 14.6%; with MCF7 breast, 9.29% (active).

For `CNC(=O)Oc1ccccc1`, the growth with NCI-H226 lung is 102%; in the test on NCI-H322M lung it was 107%; in the test with COLO 205 colon, 104%; with MALME-3M melanoma, 105%; in the test on HT29 colon, 118%; with SNB-75 CNS, 80.7%. For the same compound, the growth in the test with PC-3 prostate is 106%; with SK-MEL-5 melanoma it was 97.1%; in the test on RPMI-8226 leukemia, 96.4%; in the test with OVCAR-5 ovarian, 101%; in the test with IGROV1 ovarian, 116%; in the test on OVCAR-3 ovarian, 108%.

With `CCCCn1cc(C(=O)/C(C#N)=C/c2cc3ccccc3nc2Cl)c2cc(OC)ccc21`, the growth with NCI-H226 lung was 84.3%; with NCI-H322M lung, 98%; in the test with COLO 205 colon it was 104%; in the test on MALME-3M melanoma it was 88.6%; in the test with HT29 colon, 89.9%; in the test with SNB-75 CNS, 75.4%. For the same compound, the growth in the test on PC-3 prostate is 87.7%; with EKVX NSCLC, 93.9%; in the test with CAKI-1 renal, 75%; in the test on OVCAR-5 ovarian, 102%; in the test on IGROV1 ovarian, 61.2%; with HS 578T breast, 88.6%. Also, the growth in the test on MCF7 breast was 72%.

For `C[CH2][Pb]([CH2]C)([CH2]C)[O]C(=O)COc1ccccc1`, the growth is 23.2% with NCI-H226 lung; 0.448% (active) in the test with NCI-H322M lung; 1.67% (active) in the test on COLO 205 colon; 21.8% in the test on MALME-3M melanoma; 4.3% (active) in the test on HT29 colon; 20.3% in the test on PC-3 prostate. Moreover, the growth in the test on OVCAR-5 ovarian was -5.58% (active); in the test with IGROV1 ovarian, 2.01% (active); in the test on HS 578T breast, 4.72% (active); in the test on MCF7 breast it was 0.688% (active).

With `CC1(C)N=C(N)N=C(N)N1c1ccc(OCCCCNC(=O)c2ccc(S(=O)(=O)F)cc2)c(Cl)c1`, the growth with NCI-H226 lung is 117%; in the test with NCI-H322M lung, 55.5%; with COLO 205 colon, 61.7%; in the test on MALME-3M melanoma it was 71.3%; in the test on HT29 colon, 27.6%; in the test with SNB-75 CNS, 87.7%. Further, the growth is 23.4% in the test on PC-3 prostate; 51.4% in the test with SK-MEL-5 melanoma; 99.2% in the test with CAKI-1 renal; 31% in the test with CCRF-CEM leukemia; 89.9% in the test with RPMI-8226 leukemia; 56.2% with OVCAR-5 ovarian. Also, the growth is 33.7% in the test on IGROV1 ovarian, 119% with OVCAR-3 ovarian and 34.7% in the test with MCF7 breast.
